Consider 19 compounds from PubChem BioAssay (EPA / NIEHS).

The nature of assay [1]: CCTE_Deisenroth_AIME_384WELL_CTox_Inactive: Cytotoxicity Assessment (CTOX) in CCTE's 384-well Estrogen Receptor Transactivation Assay without AIME metabolic competence (metabolism negative), Deisenroth Lab (AID 2284039; active = hit-call score of the fitted dose curve at least 0.9, where 1 is the maximum;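 also: cell viability via live-cell protease substrate cleaved to fluorescent probe; cells exposed 24 h to medium preincubated 2 h with alginate-water beads without S9; loss of fluorescence signal means loss of viability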). The procedure, abridged:
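VM7Luc4E2 human breast cells received conditioned medium from a 2 h incubation of chemical with alginate-water microspheres (no S9), then were exposed 24 h. Viability was read as protease-substrate cleavage to a fluorescent probe; loss of signal was fitted bidirectionally over 0.002–200 uM.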

Assay [2] in a line: CCTE_Shafer_MEA_dev_active_electrodes_number: CCTE's Neural Network Formation Assay for Number of Active Electrodes, Shafer Lab (AID 2284040; active = hit-call score of the fitted dose curve at least 0.9, where 1 is the maximum;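 also: potency for loss of active electrodes versus DMSO so lower counts are hits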). Summed up: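 Developing rat cortical networks on MEAs, exposed DIV 0–12. Value is the AUC of active-electrode counts (≥5 spikes/min) from days 5, 7, 9, 12, relative to DMSO.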
Assay [3] is described as follows: CCTE_Shafer_MEA_dev_burst_rate: CCTE's Neural Network Formation Assay for Burst Rate, Shafer Lab (AID 2284042). The procedure, abridged:
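Rat primary cortical cultures on PEI/laminin MEA; compound from plating, re-dosed at DIV 5, 9 media change. Single-electrode bursts/recording length, well mean of active electrodes; AUC over DIV 5–12 recordings; loss-of-signal vs DMSO.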

The nature of assay [4]: CCTE_Shafer_MEA_dev_bursting_electrodes_number: CCTE's Neural Network Formation Assay for Number of Bursting Electrodes, Shafer Lab (AID 2284043; active = hit-call score of the fitted dose curve at least 0.9, where 1 is the maximum;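 also: potency is for loss of bursting electrodes relative to DMSO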). Summed up: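 Rat cortical primary neurons, 48-well MEA, 16 electrodes/well; dosing DIV 0–12, re-dosed with full media change DIV 5, 9. Recordings DIV 5/7/9/12, AxIS adaptive spike detector; bursting electrode = ≥1 burst/2 min. AUC across days; loss of signal vs DMSO.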

Assay [5] in a line: CCTE_Shafer_MEA_dev_per_burst_interspike_interval: CCTE's Neural Network Formation Assay for Burst Interspike Interval, Shafer Lab (AID 2284044).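 Also: mean spike spacing inside bursts as AUC over recordings on days 5 7 9 12.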 Summed up: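 Spontaneous activity of maturing rat cortical networks is recorded on DIV 5, 7, 9 and 12 under chronic compound exposure beginning at plating. Endpoint: burst interspike interval well-mean, collapsed into trapezoidal AUC and fitted in the negative direction relative to DMSO.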

Assay [6] can be described thus: CCTE_Shafer_MEA_dev_burst_duration_mean: CCTE's Neural Network Formation Assay for Mean Burst Duration, Shafer Lab (AID 2284045). The procedure, abridged:
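Rat cortical cultures, 1.5 x 10^5 cells/well with laminin drop; continuous dosing days 0–12, media plus treatment refreshed DIV 5, 9. AxIS adaptive spike detection; mean single-electrode burst duration, AUC over four recordings, negative direction vs DMSO.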

Assay [7] can be described thus: CCTE_Shafer_MEA_dev_interburst_interval_mean: CCTE's Neural Network Formation Assay for Mean Interburst Interval, Shafer Lab (AID 2284046).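 Also: well-mean interburst interval of bursting electrodes as AUC over four recording days; curve fitted for decrease in interburst interval relative to DMSO.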 Summed up:
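Rat cortical neurons, 1.5 x 10^5 cells/well, 48-well MEA; compound from day 0 through DIV 12, media and treatment renewed DIV 5/9. Recordings DIV 5, 7, 9, 12; well-mean interburst interval → trapezoidal AUC, loss direction vs DMSO.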

A short description of assay [8]: CCTE_Shafer_MEA_dev_inter_network_spike_interval_mean: CCTE's Neural Network Formation Assay for Mean Inter-network Spike Interval, Shafer Lab (AID 2284047). Summed up: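 Primary rat cortical neurons on PEI-coated 48-well MEAs (16 electrodes/well) were exposed from plating day 0 to DIV 12, with dosing renewed at DIV 5 and 9. Recordings at DIV 5, 7, 9, 12 were collapsed by trapezoidal AUC, loss-of-signal fit vs DMSO.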

Assay [9] can be described thus: CCTE_Shafer_MEA_dev_network_spike_number: CCTE's Neural Network Formation Assay for Number of Network Spikes, Shafer Lab (AID 2284048).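 Also: synchronized bursts across electrodes counted on days 5 7 9 12 and integrated as AUC.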 Summed up:
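Rat cortical primary cultures on 48-well MEA (16 electrodes/well); continuous exposure DIV 0–12, full medium and treatment exchange DIV 5, 9. Readout: network spike count, AxIS adaptive detection, recordings DIV 5/7/9/12 collapsed to AUC; loss-of-signal fit, DMSO baseline.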

A short description of assay [10]: CCTE_Shafer_MEA_dev_network_spike_peak: CCTE's Neural Network Formation Assay for Mean Number of Electrodes in Network Spike, Shafer Lab (AID 2284049).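 As to AC50: fitted for loss of signal meaning fewer electrodes in network spikes than DMSO.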 The procedure, abridged: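 Network-spike peak electrode count from recordings on days 5, 7, 9 and 12 was combined as trapezoidal area under the curve. Rat cortical cultures were treated continuously from plating, with compound renewed at each feed (DIV 5, 9); fits versus DMSO.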

The nature of assay [11]: CCTE_Shafer_MEA_dev_spike_duration_mean: CCTE's Neural Network Formation Assay for Mean Spike Duration, Shafer Lab (AID 2284051).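 Also: mean network spike duration pooled as area under curve over DIV 5 to 12 recordings.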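 As to AC50: potency for a decrease in mean network spike duration versus DMSO.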 Summed up: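 Rat cortical primary cultures, 48-well MEA (16 electrodes/well); compound from plating, renewed DIV 5, 9. Network spike duration (AxIS adaptive detector) recorded DIV 5/7/9/12, combined as trapezoidal AUC; loss direction vs DMSO.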

A short description of assay [12]: CCTE_Shafer_MEA_dev_per_network_spike_spike_number_mean: CCTE's Neural Network Formation Assay for Mean Number of Spikes in a Network Spike, Shafer Lab (AID 2284053). Summed up: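 Rat cortical primary cultures on 48-well MEA; compound from day 0, re-dosed with full media change DIV 5, 9. Recorded DIV 5, 7, 9, 12; spikes in 0.05 s window at network-spike peak ÷ total network spikes; AUC; loss vs DMSO.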

Assay [13] is described as follows: CCTE_Shafer_MEA_dev_per_network_spike_spike_percent: CCTE's Neural Network Formation Assay for Percent of Spikes in a Network Spike, Shafer Lab (AID 2284054). Summed up: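 Read-out: percent of spikes falling in a 0.05 s window at network-spike peak, from spontaneous MEA recordings on days 5, 7, 9 and 12; trapezoidal AUC; loss of signal versus DMSO. Rat cortical cultures, compound present throughout.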

Assay [14] can be described thus: CCTE_Shafer_MEA_dev_LDH: CCTE's Lactate Dehydrogenase Assay for Cytotoxicity in the Neural Network Formation Assay, Shafer Lab (AID 2284068; active = hit-call score of the fitted dose curve at least 0.9, where 1 is the maximum;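 also: exposure for twelve days from plating with re-dosing on DIV 5 and 9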). The procedure, abridged:
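Rat cortical primary neurons, MEA culture; dosing day 0–12, full medium plus compound exchange DIV 5, 9. Read-out: LDH enzyme activity, spectrophotometric. DMSO = negative control/baseline; signal loss → cytotoxicity.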

Assay [15] can be described thus: CCTE_Shafer_MEA_acute_AB: CCTE's Alamar Blue Assay for Cytotoxicity in the Neural Acute Assay, Shafer Lab (AID 2284069; active = hit-call score of the fitted dose curve at least 0.9, where 1 is the maximum;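 also: active compounds lower the viability signal compared with DMSO wells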). Summed up:
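Read-out: resazurin fluorescence (ex 544, em 590 nm) after CTB reagent at 1:6 dilution in fresh media. Cells: primary rat cortical neuron networks, DIV 13 or 15, chemically exposed on MEA plates; DMSO as negative control/baseline.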
(In general: The colour change of resazurin is a common sign of viable cells or microbes.)

Assay [16] can be described thus: CCTE_Shafer_MEA_dev_AB: CCTE's Alamar Blue Assay for Cytotoxicity in the Neural Network Formation Assay, Shafer Lab (AID 2284083; active = hit-call score of the fitted dose curve at least 0.9, where 1 is the maximum;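 also: resazurin reduction fluorescence as viability of cultured neurons; twelve days of exposure from plating with re-dosing on DIV 5 and 9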). Summed up:
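Rat cortical primary cultures, 1.5 x 10^5 cells/well on MEA; continuous compound exposure over 12 days of network development, re-dosed with full medium change DIV 5 and 9. Alamar Blue fluorescence; loss of signal = cytotoxicity vs DMSO baseline.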

For assay [17], the system named is DIO2 (gene 1734). As to the kind of experiment: CCTE_GLTED_hDIO2: CCTE's human Deiodinase 2 (DIO2) Inhibition Assay, Great Lakes Toxicology and Ecology Division (GLTED) Lab (AID 2284050; active = hit-call score of the fitted dose curve at least 0.9, where 1 is the maximum). The procedure, abridged:
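Readout: absorbance from Sandell-Kolthoff detection of free iodide released by human DIO2 during a 3 h incubation with chemical. Cell-free format, n=3; activity fitted relative to DMSO negative control.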

Assay [18] concerns DIO3 (gene 1735). As to the kind of experiment: CCTE_GLTED_hDIO3: CCTE's human Deiodinase 3 (DIO3) Inhibition Assay, Great Lakes Toxicology and Ecology Division (GLTED) Lab (AID 2284055; active = hit-call score of the fitted dose curve at least 0.9, where 1 is the maximum;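 also: potency is for inhibition seen as loss of released iodide signal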). The procedure, abridged: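 hDIO3 (adenovirus-expressed) + test chemical, 3 h incubation; free iodide quantified by Sandell-Kolthoff reaction, absorbance read-out. DMSO negative control, n=3.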

Several values for one entry are separate records, joined by “and”; a condition that tells them apart may be missing. Equal entries are not always repeated. Results filed as inconclusive are left out. Some structures have more than one record in an assay (separate samples or runs), and their calls can disagree. Activity calls are given as the source filed them. The calls were made as follows, unless noted: active = hit-call score of the fitted dose curve at least 0.9, where 1 is the maximum; inactive = score below 0.9.

As to `Oc1cccc2cccnc12`, the outcome in assay [1] was inactive.

Regarding `NNC(=S)NN`, in [1], the compound was called inactive.

With `O=S(=O)(c1ccc(Cl)cc1)c1ccc(Cl)cc1`, the call in assay [1] was inactive.

Take `c1cc[c]([Hg][c]2ccccc2)cc1`: in [1], the result was inactive.

`CCCCCCCCSC(=O)Oc1cc(Cl)nnc1-c1ccccc1`: in assay [1], the result was inactive.

In the case of `COc1ccc(C=O)cc1`, the compound was called inactive in assay [1].

For the compound `O=C1CCCN1`, in assay [1], the compound was classed as inactive.

On to `ClC(Cl)=C(Cl)C(Cl)=C(Cl)Cl`, for which the result in assay [1] was inactive.

As for `CC(C)(C)c1cc(O)ccc1O`, the AC50 in assay [1] is 100 µM (active); in assay [2], 6.05 µM (active); in assay [4], 6.04 µM (active); in assay [10], 10 µM (active); in assay [11], 9.62 µM (active); in [12], 5.63 µM (active). The AC50 in assay [13] is 5.23 µM (active); in [14] it was 15 µM (active); in [16] it was 15.2 µM (active). The result in assay [3], in assay [5], in [6], in assay [7], in assay [8] and in [9] was inactive. For the same compound, the compound was classed as inactive in [15].

Consider `O=C(O)C(F)(F)C(F)(F)C(F)(F)C(F)(F)C(F)(F)C(F)(F)F`, for which the compound was called inactive in [1], in assay [3], in assay [5], in [6], in assay [7] and in assay [8]. Further, the result in [9], in assay [10], in assay [11], in [12] and in [13] was inactive.

On to `[O-][Cl+2]([O-])O`, for which the compound was called inactive in assay [1].

As for `NC(=O)O`, the compound was called inactive in assay [1].

Turning to `O=C(Cc1ccccc1)c1ccccc1`, the call in [1] was inactive.

Regarding `C[C@@H]1C[C@@H]([C@H](O)CC2CC(=O)NC(=O)C2)C(=O)[C@@H](C)C1`, the call in assay [1] was inactive.

Take `O=C1C(Cl)=C(Cl)C(=O)c2ccccc21`: the AC50 in assay [1] was 189 µM (active); in assay [17], 26.8 µM (active); in assay [18], 11.3 µM (active).

On to `CNC`, for which the outcome in assay [1] was inactive.

`CC(=O)c1cc(C(C)(C)C)cc2c1CCC2(C)C`: the outcome in [1] was inactive.

Regarding `CC(=O)C=C(C)C`, the outcome in [1] was inactive.

On to `COP(=O)(OC)O/C(=C\Cl)c1cc(Cl)c(Cl)cc1Cl`, for which the AC50 was 100 µM (active) in assay [1]; 78.5 µM (active) and 51.5 µM (active) in assay [2]; 79.3 µM (active) and 51.5 µM (active) in [4]; 86.9 µM (active) and 12.5 µM (active) in assay [10]; 84.2 µM (active) in [11]; 50 µM (active) and 51.5 µM (active) in assay [14]. The AC50 in assay [16] was 50 µM (active). Further, the call in assay [3], in assay [5], in assay [6], in assay [7], in assay [8] and in assay [9] was inactive. Also, the outcome in assay [11], in [12], in [13] and in assay [16] was inactive.

As a reminder, the AC50 is the concentration at which the activity in the assay is half-maximal.
